High-throughput results as filed in PubChem.
Most compounds without a hit are left out; they make up all but 5.7% or so of the library.
L3MBTL1 inh: L3MBTL1 (human) inhibition; AID 485360; Potency, µM (doses to about 57.1 µM), actives largely listed as inhibitors; Q9Y468; 230,000 compounds, 0.66% hits; AlphaScreen L3MBTL1–H3K9me1 peptide binding; also: nearly all actives have a fitted effect of over 60% in size
Target sequence (Q9Y468 whole entry, looked up): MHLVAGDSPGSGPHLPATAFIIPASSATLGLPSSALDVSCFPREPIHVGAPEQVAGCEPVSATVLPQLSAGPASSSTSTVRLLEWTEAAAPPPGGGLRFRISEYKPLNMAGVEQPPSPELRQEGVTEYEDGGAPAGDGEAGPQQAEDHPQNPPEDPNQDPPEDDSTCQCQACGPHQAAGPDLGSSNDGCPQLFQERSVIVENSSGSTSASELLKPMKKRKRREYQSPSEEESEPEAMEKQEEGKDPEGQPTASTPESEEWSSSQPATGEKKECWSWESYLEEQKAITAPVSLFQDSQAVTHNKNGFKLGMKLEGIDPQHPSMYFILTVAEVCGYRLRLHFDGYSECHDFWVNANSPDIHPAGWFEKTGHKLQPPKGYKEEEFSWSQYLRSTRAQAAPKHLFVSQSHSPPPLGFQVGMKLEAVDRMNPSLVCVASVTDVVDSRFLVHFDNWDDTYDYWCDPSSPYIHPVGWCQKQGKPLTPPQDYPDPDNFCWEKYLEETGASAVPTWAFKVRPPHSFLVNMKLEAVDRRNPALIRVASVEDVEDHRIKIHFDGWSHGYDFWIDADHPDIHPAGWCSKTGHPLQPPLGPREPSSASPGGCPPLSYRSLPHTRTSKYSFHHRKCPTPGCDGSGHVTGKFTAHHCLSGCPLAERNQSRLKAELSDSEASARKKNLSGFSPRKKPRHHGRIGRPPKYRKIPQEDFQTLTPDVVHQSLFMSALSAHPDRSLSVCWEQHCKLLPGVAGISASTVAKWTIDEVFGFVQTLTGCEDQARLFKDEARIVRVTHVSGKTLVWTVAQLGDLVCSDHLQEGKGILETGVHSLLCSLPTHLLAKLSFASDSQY
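Displacement of a biotinylated histone H3(1-15) peptide monomethylated at Lys9 (75 nM) from L3MBTL1 (50 nM) was measured by AlphaScreen after a 30 min room-temperature compound incubation; cefsulodin titration served as intraplate control.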
HP1b chromo inh: inhibitors of HP1-beta chromodomain binding to methylated histone tails; AlphaScreen HP1-beta / biotin-H3K9me3 peptide binding; Potency, µM (highest dose often 114 µM), most hits filed as inhibitors; 390,000 compounds, 0.56% hits; AID 540317; also: nearly all actives have a fitted effect of over 70% in size
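HP1-beta protein (50 nM final) preincubated 30 min at room temperature with biotinylated H3(1-18)K9me3 peptide (50 nM) in PBS pH 7.4, 0.01% Tween-20, then compound added for 30 min. AlphaScreen streptavidin donor/nickel chelate acceptor beads (10 ug/mL final), 30 min dark, luminescence read.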
BAZ2B inh: inhibitors of human BAZ2B bromodomain; AlphaScreen BAZ2B-H3K14Ac peptide displacement; Potency, µM (series often up to 114 µM), usual class: inhibitors; 360,000 compounds, 4.4% hits; also: nearly all actives have a fitted effect of over 60% in size
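BAZ2B 50 nM plus b-H3(5-23)K14Ac 50 nM, PBS pH 7.4/0.01% Tween-20, 30 min RT; compound added (max 110 uM), 30 min RT; streptavidin donor/Ni-chelate acceptor beads 10 ug/mL final, 20 min dark; AlphaScreen read.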
JMJD2A Tudor: inhibitors of human JMJD2A Tudor domain | Potency, µM (top dose mostly 114 µM), usual class: inhibitors | O75164 | 390,000 compounds, 4.4% hits | AlphaScreen JMJD2A-Tudor / H3K4me3 peptide binding; also: nearly all actives have a fitted effect of over 50% in size
KDM4E inh: inhibitors of human JMJD2E histone demethylase. B2RXH2. 230,000 compounds, 1.6% hits. JMJD2E catalytic domain, FDH-coupled NADH fluorescence (FDH is formaldehyde dehydrogenase). Potency, µM (highest dose often 57.1 µM), usual class: inhibitors. AID 2147; active = well fitted inhibition curve with a large enough effect, not every such curve was filed as active; inconclusive = small, poorly fitted or top-dose-only effect, or another doubt; inactive = no such curve, though single readings can be large or run the other way; also: nearly all actives have a fitted effect of over 50% in size
PI5P4K alpha inh: inhibitors of human PI5P4K alpha; 330,000 compounds, 1.2% hits; PI5P4Kalpha enzyme, ADP-Glo luminescence, 60 min; active compounds read low; AID 652105; max response, %; active = max response of -50% or lower; inconclusive = between -30% and -50%; inactive = -30% or higher; also: value at the top dose of about 77 µM
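ADP-Glo luminescence end-point read after a 60 min room-temperature kinase reaction of PI5P4Kalpha plus substrate, initiated with ATP at 5 microM final. Buffer: 0.038 M HEPES pH 7.4, EGTA, 0.1% CHAPS, 5% DMSO.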
ADP-Glo interf: counter-screen for PI5P4K inhibitors: ADP-Glo detection interference, no enzyme | shares compounds with PI5P4K alpha inh | AID 743285 | ADP-Glo detection counter-screen, luciferase luminescence, no enzyme | Potency, µM (doses to about 76.9 µM), most hits filed as inhibitors | 1,100 tested, under 10 active
A number is an active result; . = inactive; ? = inconclusive; / = no result shown; ! = a repeat was not active; [ ] = another dose, or the depositor's remark. Unless noted, calls follow the shape of the dose curve; as a rule, active = well fitted curve in the direction sought with a large enough effect; inconclusive = small, poorly fitted or top-dose-only effect, or another doubt; inactive = no such curve, though single readings can be large; an effect the other way counts as inactive or inconclusive.

SMILES | L3MBTL1 inh | HP1b chromo inh | BAZ2B inh | JMJD2A Tudor | KDM4E inh | PI5P4K alpha inh | ADP-Glo interf
CC(C)(C)n1nnnc1SCC(=O)Nc1nn(-c2ccccc2)nc1C(N)=O | . | . | . | . | ? | -57.8 | .
CCOC(=O)[C@]12CCCC=C1N(Cc1ccccc1)C(=O)[C@H](CC(=O)NCCCOC)C2 | / | / | / | / | / | -56.9 | .
C/C(=N\NC(=O)CNc1cccc(Cl)c1C)c1cccs1 | . | . | . | . | . | . | /
Cc1sc2ncn(CC(=O)N3CCC(C(N)=O)CC3)c(=O)c2c1S(=O)(=O)N1CC(C)CC(C)C1 (centres undefined) | / | . | . | 100µM | / | -90 | .
COCCNC(=O)Cn1cnc2c(cnn2-c2ccc(C)cc2)c1=O | . | . | . | . | / | . | /
Oc1c(C(c2ccccc2F)N2CCCCC2)sc2nc(-c3ccco3)nn12 (centres undefined) | / | . | . | . | / | / | /
COc1ccc(-c2ccc(=O)n(CC(=O)Nc3cc(OC)ccc3OC)n2)cc1 | / | . | . | . | / | / | /
COc1ccc(Cl)cc1C(Nc1cccnc1)c1ccc2cccnc2c1O (centres undefined) | . | ? | 35µM | 35µM | 14µM | -72 | .
COCCNC(=O)C1CCCN(Cc2cccc(Cl)c2)CC1 (centres undefined) | / | / | / | / | / | . | /
Cc1cc([N+](=O)[O-])nn1CC(=O)NCCCN1CCOCC1 | / | . | . | . | / | . | /
COc1ccc(-c2nnn(CC(=O)N(CC(=O)NC3CCCC3)c3ccccc3)n2)cc1OC | . | . | . | 18µM | . | -51 | .
CCCn1c(N)c(N(CCOC)C(=O)c2cc(-c3ccco3)nc3ccccc23)c(=O)[nH]c1=O | / | . | ? | ? | / | -52 | .
CC(=O)Nc1ccc2nc(SCC(=O)NCCOc3ccccc3)sc2c1 | / | . | ? | ? | . | -61.1 | .
CCOC(=O)C1=C(N)N(c2ccccc2)C(=O)C1 | / | ? | . | 3.5µM | . | -58 | .
Cc1nc2scc(-c3ccc(C(C)C)cc3)c2c(=O)n1N | / | . | . | . | . | . | /
CCn1cc2nc(SCc3cccc(OC)c3)n(Cc3ccc(Cl)cc3)c(=O)c2n1 | / | . | . | . | / | / | /
CC(=O)c1ccc(NC(=O)c2noc3c2CCC3)cc1 | / | ? | 56.2µM | .[11.4 µM] | . | -57.7 | .
COc1ccc(C(=O)NC(CCSC)C(=O)N2CCCCCC2)cc1 (centres undefined) | / | . | . | . | / | -76 | .
COc1cc(OC)c(C2CC(=O)N3CN(c4ccc(C)cc4)CSC3=C2C#N)cc1OC (centres undefined) | . | ? | ? | 4.5µM | ? | -77 | .
CNC(=S)N(Cc1cccs1)Cc1cc2ccc(OC)cc2[nH]c1=O | . | . | . | . | . | -60 | .
CCOc1cc(CNCc2ccccc2)ccc1OCC(=O)NC1CCCCC1 | / | . | . | . | / | . | /
COc1ccccc1-c1noc2c1C(=O)N(Cc1cn(-c3ccccc3)nn1)CC2 | / | / | / | / | / | . | /
COc1ccc(N2CSC3=C(C#N)C(c4ccc(OC)c(OC)c4)CC(=O)N3C2)c(OC)c1 (centres undefined) | / | ? | ? | 20µM | . | -53 | .
CCCCC(=O)N(Cc1ccc2c(c1)OCO2)Cc1nc2ccccc2c(=O)[nH]1 | . | . | . | 32µM | . | -53 | .
COc1cccc(CNC(=O)COC(=O)c2c(C)nn(-c3ccccc3)c2Cl)c1 | ? | . | ? | . | / | -59.1 | .
SMILES | L3MBTL1 inh | HP1b chromo inh | BAZ2B inh | JMJD2A Tudor | KDM4E inh | PI5P4K alpha inh | ADP-Glo interf
CCN(CC)S(=O)(=O)c1cccc(C(=O)c2c(C)cc3ccccn23)c1 | . | . | . | . | . | . | /
CCCCN(CC)C(=O)Cn1cc2c(n1)-c1c(oc(C(=O)N3CCCC3)c1C)CC2 | / | . | ? | . | / | / | /
NC(=O)c1c(NC(=O)CN2CCN(S(=O)(=O)c3ccccc3)CC2)sc2c1CCC2 | ? | . | . | . | / | -65 | .
O=C(Nc1ccc(-c2nc3ncccc3o2)cc1)c1ccco1 | . | . | . | 35.5µM | ? | -53.0 | .
CCc1c(C)sc(NC(=O)Cn2nc(C)c([N+](=O)[O-])c2C)c1C(N)=O | . | ? | . | . | . | -58 | .
Cc1cc(=O)n2c(C(=O)Nc3ccc(C)c(Cl)c3)c(C(=O)Nc3ccccc3)sc2n1 | / | . | . | . | / | / | /
O=C(Nc1ccccc1Cl)c1ccc2nccnc2c1 | / | ? | . | . | / | . | .
O=C(Nc1ccccc1)c1ccc(-c2ccccc2)s1 | / | . | / | . | . | . | /
CCCCN(CC)CCCNC(=O)c1c(C)oc2ncnc(N3CCOCC3)c12 | / | . | . | . | / | / | /
COc1ccc(Cn2c(C(=O)O)c(CNCc3ccc(OC)cc3OC)c3ccc(C)cc32)cc1 | / | . | . | . | / | / | /
CC(C)c1ccc(OCC(=O)N2CCN(C(=O)c3ccco3)CC2)cc1 | / | . | . | . | / | . | /
Cn1c(=O)[nH]c(=O)c2c1nc1n2CCN1c1ccccc1 | / | . | . | . | / | / | /
CN(C)S(=O)(=O)c1ccc(C(=O)Nc2cc3c(cc2C(=O)O)OCCCO3)cc1 | / | . | ? | . | / | -50.3 | .
COc1ccc(Cl)cc1S(=O)(=O)NCCCn1ccnc1 | . | . | . | . | / | . | .
COC(=O)C1=C(C)N(c2ccc(OC)cc2)C(=O)/C1=C\c1cccs1 | . | . | . | ? | . | . | /
CCN(CC)CCCCCC(=O)Nc1ccccc1C(=O)Nc1ccccc1 | . | . | ? | . | / | . | .
CCC(C)c1nc2ccsc2c(N2CCOC2=O)c1-c1ccccc1 (centres undefined) | / | . | / | . | / | -53.6 | .
COc1ccccc1C(=O)Nc1ccccc1OCc1cc(=O)n2ccccc2n1 | / | . | . | . | / | / | /
N#Cc1c(Cl)cccc1-n1ccnc1 | . | . | . | . | . | / | /
Cc1cc(SC2CCOC2=O)nc2ccccc12 (centres undefined) | . | . | . | . | . | . | /
O=C(CSc1nc2[nH]c(=O)cc(O)c2s1)Nc1ccc(Br)cc1 | . | . | . | . | / | -52 | .
Cc1cc2c(cc1NS(=O)(=O)c1ccc(NC(=O)CC(C)C)cc1)n(C)c(=O)c(=O)n2C | / | . | . | . | / | / | /
CCOC(=O)CSc1nc2sc(C)c(C)c2c(=O)[nH]1 | ? | . | . | . | . | . | /
Cn1c(=O)c2c(-c3ccccc3)n(-c3cccc(O)c3)cc2n(C)c1=O | / | / | / | / | / | -50 | .
Cc1cc(C)c(NC(=O)OCCN2CCOCC2)c(C)c1 | . | ? | . | .[11.4 µM] | . | -63.2 | .
